# From PubChem BioAssay (EPA / NIEHS)
# Activity calls are given as the source filed them. Rule for the calls: active = hit-call score of the fitted dose curve at least 0.9, where 1 is the maximum; inactive = score below 0.9.
# What was measured:
# [1] = read-out: TIMP metallopeptidase inhibitor 2 (TIMP2), TIMP2 (gene 7077); assay: BSK_KF3CT_TIMP2: BioMAP Diversity Plus: KF3CT Assay for TIMP metallopeptidase inhibitor 2 (TIMP2) Biomarker Activity (AID 2283071); conditions: primary human keratinocytes with fibroblasts; actives raise or lower the signal
# Summary of the method: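 ELISA readout of TIMP-2 in keratinocyte plus foreskin fibroblast co-cultures (human skin primary cells), 24 h post-dose. Gain or loss of signal fitted relative to DMSO.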
# [2] = read-out: Transforming growth factor beta 1 (TGFb1), TGFB1 (gene 7040); assay: BSK_KF3CT_TGFb1: BioMAP Diversity Plus: KF3CT Assay for Transforming growth factor beta 1 (TGFb1) Biomarker Activity (AID 2283072); conditions: primary human keratinocytes with fibroblasts; actives raise or lower the signal
# Summary of the method: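 Read-out: ELISA for TGF-b1 in keratinocyte/foreskin fibroblast human skin co-culture, 24 h after dosing; bidirectional curve fit vs DMSO baseline; gain or loss of signal scored.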
# [3] = read-out: C-C motif chemokine 2 (Homo sapiens) (UniProt P13500); assay: BSK_KF3CT_MCP1: BioMAP Diversity Plus: KF3CT Assay for Monocyte Chemoattractant Protein 1 (MCP1/CCL2) Biomarker Activity (AID 2283073); conditions: primary human keratinocytes with fibroblasts; actives raise or lower the signal
# Summary of the method: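 Human keratinocyte plus foreskin fibroblast primary co-culture exposed to chemical for 24 h. MCP-1 levels measured by ELISA. Bidirectional curve fitting relative to DMSO negative control as baseline.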
# CD40, CD40 (gene 958) [4] = assay: BSK_LPS_CD40: BioMAP Diversity Plus: LPS Assay for CD40 Biomarker Activity (AID 2283076); conditions: primary human HUVEC with PBMC; actives raise or lower the signal
# Summary of the method: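 Primary human umbilical vein endothelial cells co-cultured with peripheral blood mononuclear cells, LPS-stimulated, were dosed with chemical and read 24 h later. CD40 levels were measured by ELISA and fitted bidirectionally against DMSO as negative control and baseline.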
# [5] = read-out: E-selectin (Homo sapiens) (UniProt P16581); assay: BSK_LPS_Eselectin: BioMAP Diversity Plus: LPS Assay for Eselectin Biomarker Activity (AID 2283077); conditions: primary human HUVEC with PBMC; actives raise or lower the signal
# Summary of the method: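 Human umbilical vein endothelial cells co-cultured with peripheral blood mononuclear cells under LPS stimulation; E-selectin measured by ELISA 24 h after chemical dosing. Activity fitted bidirectionally against DMSO as negative control and baseline.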
# [6] = read-out: Interleukin-8 (IL8), CXCL8 (gene 3576); assay: BSK_LPS_IL8: BioMAP Diversity Plus: LPS Assay for Interleukin-8 (IL8) Biomarker Activity (AID 2283078); conditions: primary human HUVEC with PBMC; actives raise or lower the signal
# Summary of the method: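 Human umbilical vein endothelial cells co-cultured with PBMC were stimulated with LPS; IL-8 levels were measured by ELISA 24 h after chemical dosing. Activity was fitted bidirectionally against DMSO as negative control and baseline.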
# [7] = BSK_LPS_SRB: Viability Assessment in the BioMAP Diversity Plus: LPS Assay (AID 2283079); conditions: primary human HUVEC with PBMC;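 note: total protein by sulforhodamine B absorbance as a cytotoxicity measure; measured one day after compound addition; fitted in both directions against DMSO so loss or gain of signal counts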
# Summary of the method: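 Human umbilical vein endothelial cells co-cultured with PBMC (LPS system) were dosed for 24 h. Total protein was stained with 0.1% sulforhodamine B after 10% TCA fixation, read at 560 nm, and fitted bidirectionally against DMSO baseline.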
# [8] = read-out: Interleukin-1 alpha (IL1a), IL1A (gene 3552); assay: BSK_LPS_IL1a: BioMAP Diversity Plus: LPS Assay for Interleukin-1 alpha (IL1a) Biomarker Activity (AID 2283080); conditions: primary human HUVEC with PBMC; actives raise or lower the signal
# Summary of the method: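 Human umbilical vein endothelial cells co-cultured with peripheral blood mononuclear cells were LPS-stimulated and exposed to test chemicals for 24 h. IL-1 alpha was quantified by ELISA, with bidirectional curve fitting against DMSO as the negative control and baseline.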
# [9] = BSK_LPS_PGE2: BioMAP Diversity Plus: LPS Assay for Prostaglandin E2 (PGE2) Biomarker Activity (AID 2283082); conditions: primary human HUVEC with PBMC; actives raise or lower the signal
# Summary of the method: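 ELISA read-out of PGE2 from human umbilical vein endothelial cells co-cultured with peripheral blood mononuclear cells under LPS, 24 h post-dose. Gain or loss of signal scored relative to DMSO baseline.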
# [10] = read-out: Macrophage colony-stimulating factor (MCSF), CSF1 (gene 1435); assay: BSK_LPS_MCSF: BioMAP Diversity Plus: LPS Assay for Macrophage colony-stimulating factor (MCSF) Biomarker Activity (AID 2283083); conditions: primary human HUVEC with PBMC; actives raise or lower the signal
# Summary of the method: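 Human umbilical vein endothelial cells co-cultured with peripheral blood mononuclear cells were exposed to compound for 24 h. M-CSF levels were measured by ELISA, and bidirectional curve fitting used DMSO as the negative control and baseline.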
# [11] = read-out: Tumor necrosis factor (Homo sapiens) (UniProt P01375); assay: BSK_LPS_TNFa: BioMAP Diversity Plus: LPS Assay for Tumour Necrosis Factor alpha (TNFa) Biomarker Activity (AID 2283085); conditions: primary human HUVEC with PBMC; actives raise or lower the signal;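 for AC50: TNFa protein level quantified by ELISA in the co-culture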
# Summary of the method: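 HUVEC/PBMC co-culture, LPS-stimulated; 24 h post-dose; TNFa by ELISA; gain or loss of signal fitted bidirectionally vs DMSO baseline.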
# [12] = read-out: Vascular cell adhesion molecule 1 (VCAM1), VCAM1 (gene 7412); assay: BSK_LPS_VCAM1: BioMAP Diversity Plus: LPS Assay for Vascular cell adhesion molecule 1 (VCAM1) Biomarker Activity (AID 2283086); conditions: primary human HUVEC with PBMC; actives raise or lower the signal
# Summary of the method: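 ELISA read-out of VCAM-1 at 24 h post-dosing in an LPS-driven HUVEC/PBMC primary human co-culture; gain or loss of signal fitted bidirectionally against DMSO baseline. Cytotoxicity tracked in parallel cultures by SRB total-protein staining.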
# CD40, CD40 (gene 958) [13] = assay: BSK_SAg_CD40: BioMAP Diversity Plus: SAg Assay for CD40 Biomarker Activity (AID 2283088); conditions: primary human HUVEC with PBMC; actives raise or lower the signal
# Summary of the method: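 Human umbilical vein endothelial cells co-cultured with PBMC; CD40 levels measured by ELISA with fluorescence read-out 24 h after chemical dosing. Gain or loss of signal fitted bidirectionally against DMSO baseline.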
# CD69, CD69 (gene 969) = assay: BSK_SAg_CD69: BioMAP Diversity Plus: SAg Assay for CD69 Biomarker Activity (AID 2283089); conditions: primary human HUVEC with PBMC; actives raise or lower the signal;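 for AC50: cell surface CD69 protein quantified by ELISA with fluorescence detection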
# Summary of the method: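 HUVEC co-cultured with PBMC were dosed with chemical, and CD69 was measured by ELISA with fluorescence read-out 24 h later. Bidirectional curve fitting used DMSO as negative control and activity baseline.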
# [14] = read-out: Monocyte Chemoattractant Protein-1 (MCP1), CCL2 (gene 6347); assay: BSK_SAg_MCP1: BioMAP Diversity Plus: SAg Assay for Monocyte Chemoattractant Protein-1 (MCP1) Biomarker Activity (AID 2283090); conditions: primary human HUVEC with PBMC; actives raise or lower the signal
# Summary of the method: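 Values derive from bidirectional fitting of ELISA-measured MCP1 against DMSO controls. Readings were taken 24 h after dosing human vascular endothelial cells co-cultured with peripheral blood mononuclear cells under superantigen stimulation.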
# [15] = read-out: urokinase plasminogen activator (uPA), PLAU (gene 5328); assay: BSK_KF3CT_uPA: BioMAP Diversity Plus: KF3CT Assay for urokinase plasminogen activator (uPA) Biomarker Activity (AID 2283075); conditions: primary human keratinocytes with fibroblasts; actives raise or lower the signal
# Summary of the method: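 Values derive from bidirectional fitting against DMSO controls. Keratinocyte/foreskin fibroblast co-cultures received chemical; 24 h later uPA was detected by ELISA, with SRB total-protein staining in parallel wells for overt cytotoxicity.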
# [16] = read-out: Monocyte Chemoattractant Protein-1 (MCP1), CCL2 (gene 6347); assay: BSK_LPS_MCP1: BioMAP Diversity Plus: LPS Assay for Monocyte Chemoattractant Protein-1 (MCP1) Biomarker Activity (AID 2283081); conditions: primary human HUVEC with PBMC; actives raise or lower the signal;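 for AC50: secreted MCP-1 protein quantified by ELISA in culture supernatant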
# Summary of the method: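 HUVEC plus PBMC co-culture (human primary cells, LPS system) exposed to test chemical for 24 h; MCP-1 measured by ELISA. Bidirectional curve fitting against DMSO baseline; parallel SRB total-protein staining flags overt cytotoxicity.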
# CD38, CD38 (gene 952) = assay: BSK_SAg_CD38: BioMAP Diversity Plus: SAg Assay for CD38 Biomarker Activity (AID 2283087); conditions: primary human HUVEC with PBMC; actives raise or lower the signal
# Summary of the method: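 Measures CD38 on a human endothelial/PBMC co-culture driven by SEB and TSST-1, 24 h after compound exposure, using ELISA with fluorescence detection; DMSO defines baseline for bidirectional curve fitting.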
# E-selectin (Homo sapiens), sequence (P16581 whole entry, looked up): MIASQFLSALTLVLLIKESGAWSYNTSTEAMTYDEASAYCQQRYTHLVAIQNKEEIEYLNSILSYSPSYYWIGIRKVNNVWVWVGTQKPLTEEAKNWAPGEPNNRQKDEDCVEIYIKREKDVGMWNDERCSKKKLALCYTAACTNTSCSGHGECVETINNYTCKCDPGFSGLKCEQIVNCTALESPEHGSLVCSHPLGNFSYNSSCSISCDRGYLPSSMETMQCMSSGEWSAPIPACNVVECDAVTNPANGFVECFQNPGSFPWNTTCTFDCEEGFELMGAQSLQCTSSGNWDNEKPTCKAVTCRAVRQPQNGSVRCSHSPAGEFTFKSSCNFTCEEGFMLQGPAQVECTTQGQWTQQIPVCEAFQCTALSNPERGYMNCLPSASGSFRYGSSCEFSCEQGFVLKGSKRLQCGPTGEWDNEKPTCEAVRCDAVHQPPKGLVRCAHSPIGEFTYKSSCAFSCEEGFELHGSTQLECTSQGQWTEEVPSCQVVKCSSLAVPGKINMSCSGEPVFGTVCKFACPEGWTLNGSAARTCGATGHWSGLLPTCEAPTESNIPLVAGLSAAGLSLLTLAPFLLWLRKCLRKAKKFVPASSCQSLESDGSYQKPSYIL
# Tumor necrosis factor (Homo sapiens), sequence (P01375 whole entry, looked up): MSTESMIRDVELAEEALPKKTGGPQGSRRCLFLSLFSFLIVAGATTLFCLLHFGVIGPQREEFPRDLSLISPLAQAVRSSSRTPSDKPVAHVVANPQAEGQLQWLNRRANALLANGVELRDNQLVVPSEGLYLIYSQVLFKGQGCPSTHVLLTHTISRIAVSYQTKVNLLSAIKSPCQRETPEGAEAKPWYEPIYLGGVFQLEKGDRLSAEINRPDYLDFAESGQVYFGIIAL
smiles,measurement,setting,value
Clc1cc(Cl)c2c(c1)N=C1CCCCCN1C2,outcome,[1],inactive
same,outcome,[2],inactive
same,outcome,[3],inactive
same,outcome,"CD40, CD40 (gene 958) [4]",inactive
same,outcome,[5],inactive
same,outcome,[6],inactive
same,outcome,[7],inactive
same,outcome,[8],inactive
same,outcome,[9],inactive
same,outcome,[10],inactive
same,outcome,[11],inactive
same,outcome,[12],inactive
same,outcome,"CD40, CD40 (gene 958) [13]",inactive
same,outcome,"CD69, CD69 (gene 969)",inactive
same,outcome,[14],inactive
OCCO,outcome,[1],inactive
same,outcome,[2],inactive
same,outcome,[15],inactive
same,outcome,"CD40, CD40 (gene 958) [4]",inactive
same,outcome,[5],inactive
same,outcome,[6],inactive
same,outcome,[7],inactive
same,outcome,[8],inactive
same,outcome,[16],inactive
same,outcome,[9],inactive
same,outcome,[11],inactive
same,outcome,[12],inactive
same,outcome,"CD40, CD40 (gene 958) [13]",inactive
same,outcome,"CD69, CD69 (gene 969)",inactive
same,outcome,[14],inactive
CCCCOC(=O)CC(CC(=O)OCCCC)(OC(C)=O)C(=O)OCCCC,outcome,[1],inactive
same,outcome,[2],inactive
same,outcome,[3],inactive
same,outcome,[15],inactive
same,outcome,"CD40, CD40 (gene 958) [4]",inactive
same,outcome,[5],inactive
same,outcome,[6],inactive
same,outcome,[7],inactive
same,outcome,[8],inactive
same,outcome,[9],inactive
same,outcome,[11],inactive
same,outcome,[12],inactive
same,outcome,"CD38, CD38 (gene 952)",inactive
same,outcome,"CD40, CD40 (gene 958) [13]",inactive
same,outcome,"CD69, CD69 (gene 969)",inactive
same,outcome,[14],inactive
COc1cccc([C@H](O)C2CCN(CCc3ccc(F)cc3)CC2)c1OC,outcome,[1],inactive
same,outcome,[2],inactive
same,outcome,[3],inactive
same,outcome,[15],inactive
same,outcome,"CD40, CD40 (gene 958) [4]",inactive
same,outcome,[5],inactive
same,outcome,[6],inactive
same,outcome,[7],inactive
same,outcome,[8],inactive
same,outcome,[16],inactive
same,outcome,[9],inactive
same,outcome,[10],inactive
same,outcome,[11],inactive
same,outcome,[12],inactive
same,outcome,"CD40, CD40 (gene 958) [13]",inactive
same,outcome,"CD69, CD69 (gene 969)",inactive
same,outcome,[14],inactive
CC(C)(c1cc(Br)c(O)c(Br)c1)c1cc(Br)c(O)c(Br)c1,AC50,[1],4.6 µM (active)
same,AC50,[2],1.69 µM (active)
same,AC50,[3],4.16 µM (active)
same,AC50,"CD40, CD40 (gene 958) [4]",24.1 µM (active)
same,AC50,[5],28.7 µM (active)
same,AC50,[6],30.3 µM (active)
same,AC50,[7],29.8 µM (active)
same,AC50,[8],29.9 µM (active)
same,AC50,[16],29.1 µM (active)
same,outcome,[9],inactive
same,AC50,[10],23.5 µM (active)
same,AC50,[11],19.1 µM (active)
same,AC50,[12],26.7 µM (active)
same,AC50,"CD38, CD38 (gene 952)",27.9 µM (active)
same,AC50,"CD40, CD40 (gene 958) [13]",23 µM (active)
same,AC50,"CD69, CD69 (gene 969)",28.4 µM (active)
same,AC50,[14],29 µM (active)
CCCC(=O)OCCC(C)C,outcome,[1],inactive
same,outcome,[2],inactive
same,outcome,[3],inactive
same,outcome,"CD40, CD40 (gene 958) [4]",inactive
same,outcome,[5],inactive
same,outcome,[6],inactive
same,outcome,[7],inactive
same,outcome,[8],inactive
same,outcome,[16],inactive
same,outcome,[9],inactive
same,outcome,[11],inactive
same,outcome,[12],inactive
same,outcome,"CD40, CD40 (gene 958) [13]",inactive
same,outcome,"CD69, CD69 (gene 969)",inactive
same,outcome,[14],inactive
CCCCCCCCCC(=O)O,outcome,[1],inactive
same,outcome,[2],inactive
same,outcome,[3],inactive
same,outcome,[15],inactive
same,outcome,"CD40, CD40 (gene 958) [4]",inactive
same,outcome,[5],inactive
same,outcome,[6],inactive
same,outcome,[7],inactive
same,outcome,[8],inactive
same,outcome,[9],inactive
same,outcome,[11],inactive
same,outcome,[12],inactive
same,outcome,"CD38, CD38 (gene 952)",inactive
same,outcome,"CD40, CD40 (gene 958) [13]",inactive
same,outcome,"CD69, CD69 (gene 969)",inactive
same,outcome,[14],inactive
